Experimental findings from PubChem BioAssay AID1508600 (Functional Genomics Laboratory (NCATS/FGL), 2020) are described below.

About 3,700 (7%) of roughly 53,000 sequences were called active. Many of the other results were omitted from the sample, so actives are more common in it than they were. Unmarked numbers belong to inactive results.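 Rule for the calls: active = gene knockdowns whose robust z-score for IL-1 alpha signal is at least 2 or at most -2, so actives lie on both sides; inactive = the rest.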

The assay is described as follows: Components of the Cytosolic LPS Sensing Pathway: Gene Identification via Genome-wide siRNA Screen.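 Note: robust z of the log signal after scaling to non-targeting control siRNA wells of the plate.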 The note with it: RAW264.7 macrophages, IL-1a HTRF, actives lie on both sides, screened at 100 nM (by protocol), cells primed 5 h with Pam3CSK4 first. The essentials:
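IL-1a HTRF of supernatants after 24 hour LipidA transfection of Pam3CSK4-primed (5 hours) RAW264.7 cells, 48h post-siRNA transfection (100 nM). Scores: percent of plate negative-control median, then log-based robust z-score.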
On the technique in general: Time-resolved FRET reads energy transfer from a long-lived donor to a nearby acceptor.
Consider GCACUUCCGACUUUUUCACTT against Mettl24, for which the z-score was -1.69.

As to GCUGGUGAUGACGUGUAUCTT against Slc32a1, the z-score was 0.357.

As to GCCAUUUCUUAUCAAGUGGTT against Laptm4a, the z-score is -2.63 (active).

For CCUUAGCAAUGGGAUUGAUTT against Rasl12, the z-score is 0.448.

As for GCCACAAUGGGCAGUCUUATT against Kcp, the z-score is 0.0139.

As to GGAGCUUCAAGGUCUGUCGTT against Tmc6, the z-score was -2.65 (active).

As for GGUGCUCAAAUCCUCUUGATT against Ctps, the z-score was -0.0545.

Take GCCCAAAGAUGACAUCGUATT against Gars: the z-score was 1.74.

GCCACUACAUAAAAUAGUCTT against Ube2z: the z-score is 0.0966.

With CCUCAAAUUAUUGUUGGCATT against Ppip5k1, the z-score was -2.07 (active).

For the sequence GGAGAGAAUGGACCAUCUCTT against Rnase10, the z-score is -1.16.

Turning to GGAGGAGAGAUGGUAAUCCTT against Olfr729, the z-score is -0.185.

For the sequence GGGUCUCAAAGCAGUUUUUTT against Rhoj, the z-score was 3.99 (active).

On to “CCAAAUUGCUUACAUGAUATT against Greb1”, for which the z-score was 1.44.

As for GCACGACUACUUCUCAAAUTT against Prpf6, the z-score was 0.376.

For the sequence GGUAUUUAUGAAGCACACATT against Clcn3, the z-score was 0.451.

In the case of GCAGUAGGUUGCACACAUATT against Art1, the z-score is -2.11 (active).

For GCAGCUAACUCCAAGUCAGTT against Tfam, the z-score is -1.42.

With GGGUUUGACCUGAUUUCUCTT against Col9a1, the z-score is 0.305.

With CGAGCCCAUGUCAGAUCAGTT against Minar1, the z-score was -2.33 (active).

For the sequence CGGUGUACGAGUUAGAGAATT against Crybb3, the z-score was 1.75.

In the case of GCUCAUCUUAUCCUCUAAGTT against Cts7, the z-score was 0.391.

In the case of GACAAGGUGCCAUACCAUUTT against Olfr351, the z-score was -0.373.

Regarding CGGUUGAUGGAAAAAUACATT against Ppef2, the z-score is 2.43 (active).

On to “GCAGGAUGUGACAGAUACATT against Pdcd2”, for which the z-score is 0.185.

Regarding GGUAUGUAGGAAUUACAGUTT against AI606181, the z-score was 2.49 (active).

CCUCGUUCCUUUGAAAUCATT against Gfi1: the z-score is 0.255.

As to GGACCGGUGUCUAAUCAGCTT against Capn10, the z-score was 1.75.

In the case of GGAAAAGACAUCAGAUGAATT against Mrpl1, the z-score is 0.233.

On to GCAGAUCAGAAGAAAUUUGTT against Jmy, for which the z-score was 1.22.

On to GGCCAAGCAUGUUUUGUCATT against Cep72, for which the z-score is -0.639.

With GGCUGUGGAAGUGCAGAACTT against Dnmt3a, the z-score is -2.53 (active).

In the case of GGACUUUGAUGUUGAAUGUTT against Rapgef1, the z-score was -0.985.

Turning to GCGAACAGUUGAAUAGAUUTT against Slc25a46, the z-score was -0.108.

In the case of GCAGCUGCACUAAAGAACGTT against Dlg1, the z-score is 2.9 (active).

As to GGCUUUCAGUUAUUUGACATT against Zfp709, the z-score is -0.636.

In the case of GGUAAAGUUGCUUAAUUAGTT against Msl3l2, the z-score was 0.944.

As to GAGCCAUAUACCUCGUCCUTT against Mier2, the z-score was -0.531.

Consider GGACAACGAGUGUCUGGGUTT against Cx3cr1, for which the z-score was 4.8 (active).

With UUGAUUUGGUAGCCUGCUCTT against Olfr1303, the z-score is 0.962.

GGCAGGUGAAUGUGGUAGATT against Btbd17: the z-score was 0.165.

In the case of GGCAAAGGACUUCAUGGCUTT against B4galt4, the z-score is -1.42.

Regarding “GGAAGCAGAGCAGCUGUUUTT against Skiv2l”, the z-score was -0.567.

In the case of CGCAGUACCUAUUUGAGCGTT against Hs6st1, the z-score is 1.62.

As to GGAGUGUGUGCUUUUAAAATT against Rabggta, the z-score was 0.248.

Take GCAGACUCAUGCACUUGAATT against Olfr1165-ps: the z-score was -0.321.

In the case of GGUGCACACCAAUGUUCUGTT against Efemp2, the z-score was 2.03 (active).

In the case of GGGUGAAGGUGAAUAUUUATT against Esm1, the z-score is -1.12.

Turning to GGUACAAUGGCACUGUCACTT against Chrna5, the z-score was -1.29.

For the sequence GGAGCUGAGCAACAUCACATT against Il13, the z-score is -1.35.

Regarding GGAGGACAAUGAGGACGAUTT against Chrac1, the z-score is 2.1 (active).

Consider GGAAUACAUAGCACACGGUTT against Apba2, for which the z-score is 1.06.

In the case of CCUCUUUCGACAAGAGCUCTT against Atp1a3, the z-score was 0.904.

GGUAUAUUGCCAUAUGUAATT against Olfr731: the z-score was -0.174.

Turning to GGACUUUUUCAAAGGUUUUTT against Eif4g3, the z-score is 2.37 (active).

Regarding GGCCAACUUCGAAGAAAAGTT against Mrpl52, the z-score was 0.192.

Take GAGUCUUACAUCAAGAAGATT against 9230106D20Rik: the z-score is 0.538.

For CGUAUUAACGACAUAAGAGTT against Nckap1, the z-score was -0.169.

Turning to GCACGUAUGCUCUUUCUCATT against Pigw, the z-score was -2.52 (active).

For CCGAUUAAAAGAGUGUUUGTT against Nudt8, the z-score is 1.85.

Regarding GGUGCAAGAUAGUACGAUGTT against Gle1, the z-score was -0.649.

In the case of UGUAUCUUUCUGUAGUUCUTT against Taar7e, the z-score was 0.195.

Take GGAAAAGUCCCGUAUGGAGTT against Gcc1: the z-score was -3.14 (active).

Regarding UGCCUCAAUCAUAAGUCCCTT against Olfr730, the z-score is -0.551.

On to CCAAGUAAUUCCUACUACUTT against Olfr1100, for which the z-score was -0.25.

Regarding GGUGCUUGGGAAUUUUGAUTT against Gpsm2, the z-score was 2.31 (active).

Turning to GCCUUGACGAUAGAUUAUUTT against Irf2, the z-score was 1.36.

As for GGAGUUCAAUCCAACAAAATT against Atxn2l, the z-score is -1.4.

For the sequence GGCCAAUGCCCUUUUUUGATT against Spem2, the z-score was 0.427.
